The campaign covered roughly 69,000 compounds. About 8,600 (12%) showed an effect of 50% or more. The sample as a whole holds a higher share of strong results than the screen did.
What follows are molecules tested on Plasmodium berghei (assay: Screen against P. berghei liver stage (PbLuc), transformed with Luciferase, at 10uM). Conditions: tested at 10 uM.
Assay type: functional, HepG2
In the case of `CSc1ccsc1C(=O)NS(=O)(=O)c1cccc(C#N)c1`, the INHIBITION is reported as 16.9%.
Work on `Cc1ccsc1C1CCCCCN1Cc1cn(C)nc1C` (centres undefined) yielded an INHIBITION of 49%.
Molecule `O=C(CCc1ccsc1)NCC1CCN(c2ccccc2)C1` (centres undefined) has an INHIBITION of 2.74%.
`Cc1ccc(C)c(NC(=O)c2coc(C)n2)c1` was tested, and the INHIBITION was 62.3%.
`CC(C)CCCC(C)NC(=O)c1ccc(OCC(N)=O)cc1` (centres undefined) showed an INHIBITION of 56.4%.
In the case of `CCN1CCc2cc(-c3cncn3CC(=O)NC(C)(C)C)ccc21`, the INHIBITION is reported as 6.32%.
For `COCCC(=O)N1CCC(c2ncncc2-c2ccnc(N)c2)C1` (centres undefined), the INHIBITION was 0.696%.
`O=C1NC2(CCN(Cc3cccnc3)CC2)CC1c1ccncc1` (centres undefined) gave an INHIBITION of 49.5%.
With `Cc1ccc(N2CCN(C)c3ncccc3C2)nn1` the INHIBITION was 48.2%.
`Cc1ccc(Oc2ncccc2C(=O)N(C)CCCN(C)C)cc1` showed an INHIBITION of 30.3%.
With `O=c1n(CCNc2cccc3ccccc23)nc2ccccn12` the INHIBITION was 65.2%.
`CCCn1nc(C2CCNCC2)n(Cc2ccccc2)c1=O` was tested, and the INHIBITION was 26.8%.
`N#Cc1cc(Cn2cnc(C3CCC3)cc2=O)ccc1F` gave an INHIBITION of 74.3%.
In the case of `CCCC(=O)N1CCC(c2nc(O)c3c(n2)CCN(C2CCCC2)C3)C1` (centres undefined), the INHIBITION is reported as 17.1%.
With `CN(C)CC(=O)N1CCN(c2cc(N3CCCC3CO)ncn2)CC1` (centres undefined) the INHIBITION was -5.1%.
`CN1C(=O)CC(C(=O)O)C12CCN(Cc1cc(Cl)ccc1F)CC2` (centres undefined) was tested, and the INHIBITION was 50.5%.
For `CCOCC(=O)N1C[C@H]2CCC[C@@]2(COC)C1`, the INHIBITION was -0.284%.
`COc1c(CNCc2ccc(Cn3ccnc3)cc2)c(C)nn1C` was tested, and the INHIBITION was 16.8%.
`COc1ccc(C(O)CN2CC(n3cc(C)cn3)C2)cc1` (centres undefined) gave an INHIBITION of 57.2%.
`CNC(=O)c1nnc2ccc(N3CCOCC3)cc2n1` was tested, and the INHIBITION was -12.2%.
Work on `CCCc1cncnc1N1CCC(NCc2ccc(O)cc2)CC1` yielded an INHIBITION of 29.9%.
`Cc1ccc(-c2cn[nH]c2C2CCCN(c3cc(N)ncn3)C2)cc1` (centres undefined) showed an INHIBITION of 75.4%.
For `Cc1ccc(NC2COC3(CCN(CC(C)C)CC3)C2)nn1` (centres undefined), the INHIBITION was 46.7%.
With `COC(=O)c1ccc2c(-c3ccnc(NCCO)n3)c[nH]c2c1` the INHIBITION was 10%.
`Cc1ccc(C2(O)CCN(Cc3nc(C)n4ccccc34)CC2)nc1` gave an INHIBITION of 26.1%.
Work on `CCc1ncc2c(n1)CN(c1nc(C)ccc1C(=O)O)C2` yielded an INHIBITION of 9.55%.
`O=C(Nc1nc2c(s1)CNCC2)NC1CCCC1` was tested, and the INHIBITION was 44.5%.
Molecule `Cc1ccc(N2CC(c3nccc(C)n3)C2)nn1` has an INHIBITION of 19.64%.
`O=C(c1ccc[nH]1)N1CCn2cc(CN3CCCC3)nc2C1` gave an INHIBITION of 18.8%.

Reference: ChEMBL document CHEMBL4513216, “Probing the Open Global Health Chemical Diversity Library for Multistage-Active Starting Points for Next-Generation Antimalarials” (ACS Infect Dis, 2020)
